T cruzi growth-1: blocks T. cruzi growth in NIH3T3 culture | T. cruzi beta-gal in NIH3T3, GalScreen luminescence, 90 h | inhibition, % at 8.34 µM | 77,000 tested, 5.9% active | AID 624255;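 active = mean inhibition above about 93%, with at least 55% of replicates each passing it, limit read from the data, passing the limit was not always enough; inconclusive = only one of those two conditions holds; inactive = neither condition holds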
C diff HTS: inhibitors of Clostridium difficile growth; 86,000 tested, 0.25% active; Clostridium difficile clinical isolate growth, OD600, 24 h; active compounds read low; AID 1259249; growth activity, negative = inhibition, % at 16 µg/mL (by protocol);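 active = mean growth activity at or below -80% and every replicate also at or below -80%; inconclusive = mean at or below -80% but some replicate above -80%; inactive = mean growth activity above -80%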
Pf Dd2 inh: inhibitors of Plasmodium falciparum Dd2 growth; 94,000 tested, 2.3% active; activity change, % at 10 µM; P. falciparum Dd2 growth, SYBR Green, 72 h; active compounds read low; AID 1159554; in the data active = activity change below about -80%; inconclusive = no clear call, values can overlap the other calls
T cruzi growth-2: inhibitors of T. cruzi proliferation; shares compounds with T cruzi growth-1; T. cruzi beta-gal in NIH3T3, GalScreen luminescence, 90 h; inhibition, % at 8.35 µM; 5,600 tested, 72% active; AID 651739;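 active = mean replicate inhibition above about 95% and at least 55% of replicates individually reaching it, limit read from the data; inconclusive = only one of the two criteria is met; inactive = neither criterion is met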
T cruzi growth-3: inhibitors of T. cruzi proliferation | shares compounds with T cruzi growth-1 | T. cruzi beta-gal in NIH3T3, GalScreen luminescence, 90 h | inhibition, % at 2.09 µM | 5,600 tested, 21% active | AID 651740;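 active = mean inhibition above about 95%, with at least 55% of replicates also reaching it, limit read from the data; inconclusive = meets just one of the two conditions; inactive = meets neither condition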
3T3 cytotox: cytotoxicity in mouse NIH/3T3 fibroblasts; shares compounds with T cruzi growth-1; AID 651742; 5,600 tested, 14% active; cytotoxicity (signal decrease), % at 8.35 µM; NIH/3T3 viability, CellTiter-Glo ATP luminescence, 90 h;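 active = mean signal decrease across replicates above about 35% based on untreated-well scatter, with enough replicates individually passing, limit read from the data; inconclusive = no rule stated though some were filed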
NIH3T3 tox 2: cytotoxicity in mouse NIH/3T3 fibroblasts; shares compounds with T cruzi growth-1; NIH/3T3 viability, CellTiter-Glo ATP luminescence, 90 h; inhibition, % at 24.9 µM; 5,600 tested, 56% active;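 active = mean loss of cell viability signal at or above a set limit, and enough replicates individually reaching it; inconclusive = meets only the mean limit or only the replicate share; inactive = meets neither condition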
Each line names hits and unclear results; the compound was inactive in the other large screens (follow-up assays come after a bar, where shown). The list is not random: actives were taken first. Their share in the collection is about 6.7%.

C/C=C/c1ccc2c(c1)[C@H]1[C@H](CCN1C(=O)COC)[C@@H](CO)N2	none (no result: T cruzi growth-1)
C[C@H](CO)N1C[C@H](C)[C@@H](CN(C)Cc2ccc(C(=O)Nc3ccccc3N)cc2)Oc2ccc(NS(=O)(=O)c3ccc(F)cc3)cc2CC1=O	Pf Dd2 inh inconclusive
C[C@@H]1CN([C@H](C)CO)C(=O)c2cc(NS(C)(=O)=O)ccc2O[C@@H](C)CCCCO[C@H]1CN(C)Cc1ccc(Cl)c(Cl)c1	none
CCCNC(=O)N(C)C[C@H]1Oc2cc(-c3ccc(C)cc3)ccc2S(=O)(=O)N([C@H](C)CO)C[C@H]1C	none
C[C@H](CO)N1C[C@H](C)[C@H](CN(C)Cc2ccncc2)OCCCC[C@H](C)Oc2ccc(NC(=O)c3ccncc3)cc2C1=O	none
C[C@@H]1CN([C@@H](C)CO)C(=O)c2cc(NS(=O)(=O)c3ccc(Cl)cc3)ccc2O[C@H]1CN(C)Cc1ccc(C(=O)Nc2ccccc2N)cc1	none
COc1ccc(C#Cc2ccc([C@H]3[C@H](CO)N4CCCCN(C(=O)Nc5cccc(F)c5)C[C@@H]34)cc2)cc1	none
COc1ccc(C#Cc2cnc3c(c2)C(=O)N([C@H](C)CO)C[C@@H](C)[C@@H](CN(C)C(C)=O)O3)cc1	none
COc1ccc(NC(=O)N2CCCCN3[C@@H](CO)[C@@H](c4ccc(-c5ccccc5C)cc4)[C@@H]3C2)cc1	T cruzi growth-1 108 | T cruzi growth-2 inactive | T cruzi growth-3 inactive | 3T3 cytotox 111 | NIH3T3 tox 2 102
CCc1cnc(N2[C@H](C#N)[C@H](c3ccc(-c4cccc(F)c4)cc3)[C@H]2CO)s1	T cruzi growth-1 105 | T cruzi growth-2 105 | T cruzi growth-3 inactive | 3T3 cytotox inactive | NIH3T3 tox 2 26
OC[C@H]1[C@H](c2ccc(-c3ccccc3)cc2)[C@H]2CN(CCC(F)(F)F)CCCCN21	none
C[C@H](CO)N1C[C@H](C)[C@@H](CN(C)C(=O)c2ccccc2)OCc2ccccc2-c2c(n(C)c3ccccc23)C1=O	none (no result: C diff HTS)
C[C@H](CO)N1C[C@H](C)[C@@H](CN(C)S(=O)(=O)c2cn(C)cn2)OCCCC[C@H](C)Oc2ccc(NC(=O)C3CCCCC3)cc2C1=O	none
C[C@H]1CN([C@@H](C)CO)S(=O)(=O)c2ccc(/C=C/c3ccccc3)cc2O[C@@H]1CN(C)Cc1cccnc1	none
C[C@@H]1CCCCO[C@@H](CN(C)Cc2ccc3c(c2)OCO3)[C@H](C)CN([C@H](C)CO)C(=O)c2cc(NS(=O)(=O)c3ccc(F)cc3)ccc2O1	none (no result: C diff HTS)
O=C(Nc1ccc(Cl)cc1)N1C[C@H]2[C@@H](c3ccccc31)[C@H](CO)N2CC1CCCCC1	none
O=C(O)C[C@H]1C[C@@H]2c3cc(NC(=O)c4ccc5c(c4)OCO5)ccc3O[C@@H]2[C@@H](CO)O1	none
O=C(C[C@@H]1CC[C@@H]2[C@H](COC[C@H](O)CN2S(=O)(=O)c2ccc(F)cc2)O1)N[C@H]1CCN(Cc2ccccc2)C1	none
O=C(C[C@H]1C[C@H]2c3cc(NC(=O)NC4CCCC4)ccc3O[C@H]2[C@H](CO)O1)NCc1ccc(Oc2ccccc2)cc1	none (no result: T cruzi growth-1)
Cc1noc(C)c1S(=O)(=O)Nc1cccc2c1O[C@H](CN(C)Cc1ccc(C(=O)Nc3ccccc3N)cc1)[C@H](C)CN([C@@H](C)CO)C2=O	T cruzi growth-1 inconclusive (no result: C diff HTS) | T cruzi growth-2 101.0 | T cruzi growth-3 inactive | 3T3 cytotox inactive | NIH3T3 tox 2 35.8
C[C@@H]1CN([C@@H](C)CO)S(=O)(=O)c2ccc(C3=CCCC3)cc2O[C@H]1CN(C)Cc1ccccc1F	T cruzi growth-1 121.1 | T cruzi growth-2 101.1 | T cruzi growth-3 105.5 | 3T3 cytotox inactive | NIH3T3 tox 2 103.6
COc1cccc(NC(=O)N2[C@@H](CO)[C@H](c3ccccc3)[C@@H]2CNC(C)C)c1	T cruzi growth-1 102 | T cruzi growth-2 101 | T cruzi growth-3 inactive | 3T3 cytotox inactive | NIH3T3 tox 2 inactive
C[C@@H]1CN([C@@H](C)CO)C(=O)c2cccc(NC(=O)Nc3ccc4c(c3)OCO4)c2O[C@H]1CN(C)C(=O)Nc1ccc(F)cc1	none
COc1ccc(S(=O)(=O)N(C)C[C@H]2OCCCC[C@@H](C)Oc3ccc(NC(=O)Nc4ccc5c(c4)OCO5)cc3C(=O)N([C@H](C)CO)C[C@@H]2C)cc1	none
C[C@H]1CN([C@@H](C)CO)S(=O)(=O)c2ccc(C#Cc3ccccn3)cc2O[C@@H]1CN(C)Cc1ccccc1	none
C[C@H](NC(=O)[C@H]1[C@H](CO)[C@H]2Cn3c(cccc3=O)[C@@H]1N2Cc1ccncc1)c1ccccc1	none
C[C@@H]1CCCCO[C@@H](CN(C)C(=O)Nc2ccc(C(F)(F)F)cc2)[C@H](C)CN([C@@H](C)CO)C(=O)c2cc(NC(=O)NC3CCCCC3)ccc2O1	T cruzi growth-1 inconclusive | T cruzi growth-2 101 | T cruzi growth-3 inactive | 3T3 cytotox inactive | NIH3T3 tox 2 inactive
COc1ccc(NC(=O)Nc2ccc3c(c2)CC(=O)N([C@@H](C)CO)C[C@H](C)[C@H](CN(C)CC2CC2)O3)cc1	none
C[C@H](CO)N1C[C@H](C)[C@H](CN(C)S(=O)(=O)c2ccc(Cl)cc2)OCCCC[C@H](C)Oc2ccc(NC(=O)Nc3ccccc3)cc2C1=O	none (no result: C diff HTS)
CCS(=O)(=O)N1CCCCN2[C@H](CO)[C@H](c3ccc(-c4ccccc4F)cc3)[C@@H]2C1	T cruzi growth-1 96 | T cruzi growth-2 inactive | T cruzi growth-3 inactive | 3T3 cytotox inactive | NIH3T3 tox 2 inactive
COCC(=O)N1C[C@@H](C)[C@H](OC)CN(C)C(=O)c2ccc(NC(=O)c3cnccn3)cc2OC[C@@H]1C	none (no result: T cruzi growth-1)
C[C@H](CO)N1C[C@H](C)[C@H](CN(C)C(=O)Nc2ccccc2)OCCCC[C@H](C)Oc2ccc(NC(=O)Nc3ccc(F)cc3)cc2C1=O	none (no result: C diff HTS)
O=C(NC[C@@H]1CC[C@H]2[C@H](CN2C(=O)C2CCOCC2)O1)c1cccnc1	none (no result: T cruzi growth-1)
COc1ccc(C#Cc2ccc([C@H]3[C@H](CO)N4CCCCN(C(=O)Nc5ccc(F)cc5)C[C@@H]34)cc2)cc1	none
COc1ccc(NC(=O)N2CCCCN3[C@H](CO)[C@@H](c4ccc(C#Cc5ccccc5)cc4)[C@H]3C2)cc1	T cruzi growth-1 107.0 | T cruzi growth-2 96.0 | T cruzi growth-3 104.1 | 3T3 cytotox 90.9 | NIH3T3 tox 2 103.7
COc1ccc2c3c([nH]c2c1)[C@H](CO)N(C(=O)c1ccncc1)CC31CN(Cc2cccnc2)C1	none (no result: T cruzi growth-1)
C/C=C/c1ccc([C@@H]2[C@@H](CO)N(c3nc(CC)cs3)[C@@H]2CNC(C)C)cc1	none
C[C@H](CO)N1C[C@H](C)[C@@H](CN(C)C(=O)C2CC2)Oc2cc(C#CCN(C)C)ccc2S1(=O)=O	T cruzi growth-1 100.0 | T cruzi growth-2 107.3 | T cruzi growth-3 inactive | 3T3 cytotox inactive | NIH3T3 tox 2 inactive

Bioassay records (PubChem BioAssay)
